# Assay results reported in PubChem BioAssay.
# Calls of active or inactive are those of the source. Unless noted, no rule for the calls is given here.
# Tests used:
# [1] = compounds binding Alexa647 anti-His antibody – biochemical, small-molecule microarray, 635 nm fluorescence, artefact control for SMM control protein annotation, primary screen (AID 1128); settings: higher = more signal;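 also: score merges feature fluorescence with signal-to-noise for each printed compound spot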
# [2] = test system: Human papillomavirus type 1a E7 protein (residues 1-88); test: HPV1a E7 small-molecule binders, primary screen, biochemical, small-molecule microarray, residues 1-88, 635 nm (AID 1129); settings: small-molecule microarray binding, fluorescence 635 nm; higher = more signal
# [3] = target: Focal adhesion kinase 1 (Homo sapiens) (UniProt Q05397); test: PTK2 protein binding on printed compound slides – biochemical, small-molecule microarray, 635/667 nm fluorescence, BSA, DTT, primary screen (AID 1130); settings: 635 nm fluorescence, higher = more signal;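 also: composite of spot emission at 667 nm and signal to noise over triplicate slides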
# [4] = test system: Fibrinogen (Alexa647-labelled); test: Alexa647-fibrinogen binding to printed small molecules – biochemical, small-molecule microarray, 635/667 nm fluorescence, artefact control for SMM control-protein annotation, profiling panel (AID 1131); settings: fibrinogen-A647 binding fluorescence, higher = more signal;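 also: z-score merges 667 nm fluorescence with per-spot signal-to-noise over triplicate slides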
# [5] = target: Follistatin (Homo sapiens) (UniProt P19883); test: FST protein binding to printed compounds – biochemical, small-molecule microarray, 635/667 nm fluorescence, primary screen (AID 1132); settings: 635 nm fluorescence, higher = more signal
# [6] = target: Fibroblast growth factor 2 (Homo sapiens) (UniProt P09038); test: basic fibroblast growth factor binding to printed compounds – biochemical, small-molecule microarray, 635/667 nm fluorescence, primary screen (AID 1133); settings: FGF2, fluorescence 635/667, higher = more signal
# [7] = JC-1 mitochondrial potential readout, lung cancer cells – cell-based, A549, JC-1 fluorescence, basal, 24 h, 100 nL, profiling panel (AID 1138); settings: higher = more signal;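 also: A549 lung adenocarcinoma cells under basal conditions with no added stimulus; test concentration not given here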
# [8] = test system: Lefty1; test: Lefty1 protein binding to printed compounds – biochemical, small-molecule microarray, 635/667 nm fluorescence, primary screen (AID 1139); settings: fluorescence 635/667, higher = more signal
# [9] = test system: wheat germ agglutinin (Triticum aestivum), Alexa647-labelled; test: Alexa647-WGA lectin binding to printed small molecules – biochemical, small-molecule microarray, 635/667 nm fluorescence, artefact control for SMM control-protein annotation, profiling panel (AID 1140); settings: WGA-A647 binding, 635 nm fluorescence, higher = more signal;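 also: score merges 667 nm feature emission with signal to noise over triplicate slides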
# [10] = target: Luciferin 4-monooxygenase (Photinus pyralis) (UniProt P08659); test: inhibition of purified Photinus pyralis luciferase – biochemical, luminescence, purified enzyme, 2006 set, primary screen (AID 1141); settings: purified firefly luciferase, SteadyGlo luminescence, 30 min; higher = more signal, called active from +8 up or from −8 down;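 also: cell-free assay with purified firefly luciferase at 100 ng per well in PBS; test concentration not given here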
# [11] = test system: Wnt5a (protein binding on small-molecule microarray); test: small molecules binding Wnt5a protein – biophysical, small-molecule microarray, 635/667 nm fluorescence, primary screen (AID 1142); settings: 635 nm fluorescence, higher = more signal;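 also: fluorescence read at 667 nm with signal to noise per printed feature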
# [12] = ATP-based viability of Huh7 replicon cells – cell-based, CellTiter-Glo luminescence, basal, 48 h, cytotoxicity control for HCV replication inhibitor project, primary screen (AID 1143); settings: higher = more signal, called active from +8 up or from −8 down;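 also: Huh7 hepatoma cells carrying a hepatitis C replication reporter with no stimulus; test concentration not given here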
# [13] = Pseudomonas biofilm growth suppression – PAO1 strain, BacTiter-Glo luminescence, LB-PBS, primary screen (AID 1144); settings: P. aeruginosa PAO1 biofilm, 12 h, higher = more signal
# [14] = basal CRE-LacZ reporter activity in PC12 – cell-based, unstimulated, primary screen (AID 1145); settings: no forskolin, luminescence, 4.5 h, higher = more signal, called active from +8 up or from −8 down
# [15] = forskolin-driven CRE-LacZ activity in PC12 – cell-based, CRE-LacZ reporter, forskolin-stimulated, primary screen (AID 1146); settings: luminescence, 4.5 h, higher = more signal, called active from +8 up or from −8 down;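 also: PC12 cells with 6xCRE LacZ reporter stimulated by forskolin 10 µM; beta-galactosidase reporter signal reflecting CREB driven transcription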
# [16] = target: Streptavidin (Streptomyces avidinii) (UniProt P22629); test: compounds binding control protein streptavidin – biophysical, small-molecule microarray, 635/667 nm fluorescence, artefact control for SMM compound annotation, primary screen (AID 1147); settings: higher = more signal;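 also: signal reflects streptavidin binding to arrayed compounds as a control protein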
# [17] = probe aInhba binding on compound microarray – biochemical, small-molecule microarray, 635/667 nm fluorescence, primary screen (AID 1148); settings: higher = more signal;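 also: score merges 667nm spot fluorescence with signal-to-noise for antibody binding to printed compounds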
# [18] = target: Torsin-1A (Homo sapiens) (UniProt O14656); test: TOR1A wild-type binding on microarray – cell lysate, small-molecule microarray, lysate, 635/667 nm, primary screen (AID 1149); settings: COS7 hTOR1A-WT lysate, 635 nm fluorescence, higher = more signal
# [19] = target: Torsin-1A (Homo sapiens) (UniProt O14656); test: torsin A mutant lysate binding on microarrays – cell lysate, small-molecule microarray, COS7 lysate, 635/667 nm fluorescence, primary screen (AID 1150); settings: COS7 hTOR1A mutant lysate, 635 nm fluorescence, higher = more signal;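 also: score pools 667 nm emission and signal to noise measuring lysate protein binding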
# [20] = test system: Sonic hedgehog protein (Shh); test: Sonic hedgehog microarray binding compounds – biochemical, small-molecule microarray, 635/667 nm fluorescence, primary screen (AID 1151); settings: 635 nm fluorescence, higher = more signal;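 also: Shh protein binding to compounds spotted on small-molecule microarray slides; score combines spot fluorescence intensity with signal-to-noise across triplicate slides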
# Focal adhesion kinase 1 (Homo sapiens), sequence (Q05397 whole entry, looked up): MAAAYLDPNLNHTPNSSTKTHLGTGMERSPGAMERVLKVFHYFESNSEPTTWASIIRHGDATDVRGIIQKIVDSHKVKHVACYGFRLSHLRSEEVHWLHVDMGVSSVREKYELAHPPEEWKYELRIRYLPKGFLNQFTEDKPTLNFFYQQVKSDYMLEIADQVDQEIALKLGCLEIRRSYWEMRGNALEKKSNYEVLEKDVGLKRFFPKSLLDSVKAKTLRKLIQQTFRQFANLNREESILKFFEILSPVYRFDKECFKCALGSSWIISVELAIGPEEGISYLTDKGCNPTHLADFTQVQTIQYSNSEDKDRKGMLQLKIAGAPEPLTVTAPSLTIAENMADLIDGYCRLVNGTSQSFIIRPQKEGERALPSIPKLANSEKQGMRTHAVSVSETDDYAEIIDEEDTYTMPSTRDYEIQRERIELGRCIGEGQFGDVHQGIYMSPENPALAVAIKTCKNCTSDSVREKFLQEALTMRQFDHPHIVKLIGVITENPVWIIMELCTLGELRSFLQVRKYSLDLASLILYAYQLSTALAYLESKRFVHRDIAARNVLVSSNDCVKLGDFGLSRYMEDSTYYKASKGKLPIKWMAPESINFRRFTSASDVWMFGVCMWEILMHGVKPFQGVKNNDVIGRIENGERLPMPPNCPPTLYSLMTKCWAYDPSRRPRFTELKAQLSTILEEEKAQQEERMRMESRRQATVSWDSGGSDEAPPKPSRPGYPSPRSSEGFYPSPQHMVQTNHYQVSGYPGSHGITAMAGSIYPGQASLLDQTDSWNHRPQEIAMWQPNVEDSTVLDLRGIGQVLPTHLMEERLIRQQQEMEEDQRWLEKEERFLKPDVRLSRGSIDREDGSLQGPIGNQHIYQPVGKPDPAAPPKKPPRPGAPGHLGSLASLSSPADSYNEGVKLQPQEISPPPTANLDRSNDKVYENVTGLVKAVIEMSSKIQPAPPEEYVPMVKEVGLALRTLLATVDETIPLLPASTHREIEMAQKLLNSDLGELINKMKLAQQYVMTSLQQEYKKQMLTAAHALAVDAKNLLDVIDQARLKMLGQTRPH
# Fibroblast growth factor 2 (Homo sapiens), sequence (P09038 whole entry, looked up): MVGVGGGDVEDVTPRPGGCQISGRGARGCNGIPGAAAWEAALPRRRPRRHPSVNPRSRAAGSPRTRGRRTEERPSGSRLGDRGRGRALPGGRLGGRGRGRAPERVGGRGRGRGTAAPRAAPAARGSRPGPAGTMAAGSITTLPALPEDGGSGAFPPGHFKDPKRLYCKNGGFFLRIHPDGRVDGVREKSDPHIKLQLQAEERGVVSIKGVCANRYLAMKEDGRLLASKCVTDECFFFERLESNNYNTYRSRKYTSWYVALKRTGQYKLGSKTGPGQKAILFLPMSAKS
# Luciferin 4-monooxygenase (Photinus pyralis), sequence (P08659 whole entry, looked up): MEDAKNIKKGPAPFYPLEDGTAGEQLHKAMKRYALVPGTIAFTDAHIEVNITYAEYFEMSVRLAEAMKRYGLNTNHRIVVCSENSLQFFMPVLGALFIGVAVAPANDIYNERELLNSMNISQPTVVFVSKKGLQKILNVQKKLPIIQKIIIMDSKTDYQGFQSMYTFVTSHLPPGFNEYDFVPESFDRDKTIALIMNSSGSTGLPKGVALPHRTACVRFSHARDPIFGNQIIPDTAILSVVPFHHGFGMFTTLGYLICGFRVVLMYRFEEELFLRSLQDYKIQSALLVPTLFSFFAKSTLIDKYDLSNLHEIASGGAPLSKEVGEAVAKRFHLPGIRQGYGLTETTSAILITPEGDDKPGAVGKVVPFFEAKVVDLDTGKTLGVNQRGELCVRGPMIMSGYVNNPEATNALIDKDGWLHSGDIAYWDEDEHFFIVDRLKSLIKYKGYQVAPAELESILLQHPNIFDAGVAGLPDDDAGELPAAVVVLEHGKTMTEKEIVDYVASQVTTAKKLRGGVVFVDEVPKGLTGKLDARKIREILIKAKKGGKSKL
# Follistatin (Homo sapiens), sequence (P19883 whole entry, looked up): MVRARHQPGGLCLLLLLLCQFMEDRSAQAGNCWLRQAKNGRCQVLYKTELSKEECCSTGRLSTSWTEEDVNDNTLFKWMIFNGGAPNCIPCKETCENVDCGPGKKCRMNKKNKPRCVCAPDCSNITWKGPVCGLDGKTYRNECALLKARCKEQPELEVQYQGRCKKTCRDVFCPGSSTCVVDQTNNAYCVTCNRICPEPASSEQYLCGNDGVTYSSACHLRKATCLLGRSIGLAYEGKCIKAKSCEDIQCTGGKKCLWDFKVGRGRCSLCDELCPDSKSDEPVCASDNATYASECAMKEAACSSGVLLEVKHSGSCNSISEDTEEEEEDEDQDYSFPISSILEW
# Torsin-1A (Homo sapiens), sequence (O14656 whole entry, looked up): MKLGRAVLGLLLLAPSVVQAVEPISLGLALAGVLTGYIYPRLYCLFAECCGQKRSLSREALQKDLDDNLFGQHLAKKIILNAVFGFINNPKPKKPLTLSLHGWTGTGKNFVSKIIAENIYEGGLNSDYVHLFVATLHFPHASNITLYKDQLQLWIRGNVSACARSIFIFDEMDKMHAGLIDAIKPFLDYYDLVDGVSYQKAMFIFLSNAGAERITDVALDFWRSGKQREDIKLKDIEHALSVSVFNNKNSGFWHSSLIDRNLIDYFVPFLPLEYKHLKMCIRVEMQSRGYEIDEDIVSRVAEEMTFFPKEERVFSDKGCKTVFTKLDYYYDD
# Streptavidin (Streptomyces avidinii), sequence (P22629 whole entry, looked up): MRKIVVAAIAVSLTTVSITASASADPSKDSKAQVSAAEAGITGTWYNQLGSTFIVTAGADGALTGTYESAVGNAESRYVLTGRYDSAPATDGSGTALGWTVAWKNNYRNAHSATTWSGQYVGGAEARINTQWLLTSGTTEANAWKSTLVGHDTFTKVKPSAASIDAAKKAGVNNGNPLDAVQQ
Structure (SMILES),composite z-score [1],composite z-score [2],composite z-score [3],composite z-score [4],composite z-score [5],composite z-score [6],z-score [7],composite z-score [8],composite z-score [9],z-score [10],composite z-score [11],z-score [12],z-score [13],z-score [14],z-score [15],composite z-score [16],composite z-score [17],composite z-score [18],composite z-score [19],composite z-score [20]
COC(=O)[C@H](C)NC(=O)CCC1CC(OC(=O)NCCc2ccc(F)cc2)CC2(CCCC(COC(=O)NCCc3ccc(Cl)cc3)O2)O1 (stereo not given in full),0.225,0.966,0.167,0.873,0.646,1.05,0.994,1.25,0.766,0.0182 (inactive),0.606,-0.195 (inactive),-0.739 (inactive),-0.0732 (inactive),-0.195 (inactive),1.07,-0.0937,2.31,-0.177,1.31
Cc1ccc(S[C@]2(C(=O)O)CC(=O)N(Cc3ccccc3)[C@@H]2c2ccc(CO)cc2I)cc1,2.86,0.242,0.284,0.186,0.023,-0.697,0.305,-0.69,0.189,-0.57 (inactive),-0.405,-1.32 (inactive),0.116 (inactive),1.97 (inactive),1.63 (inactive),0.556,-0.0963,-0.995,-0.604,-0.41
Cc1cc(C)c(-c2cc([C@H](C)ON=C3[C@H]4CCn5c(=O)n(-c6ccccc6)c(=O)n5[C@H]4[C@H](O)[C@@H]4O[C@H]34)on2)c(C)c1,-0.286,0.748,0.422,0.382,0.692,0.627,1.32,0.652,-0.0095,0.154 (inactive),0.266,-1.72 (inactive),1.96 (inactive),0.229 (inactive),1.43 (inactive),0.548,-0.0066,0.595,0.754,0.767
COC(=O)CC=C[C@@H](C)[C@@H](C=NO[C@@H](C)c1cc(-c2c(C)cc(C)cc2C)no1)OC,0.525,-1.06,-0.688,-1.47,-0.732,-1.35,-0.542,-1.43,-1.03,0.973 (inactive),-0.828,-2.12 (inactive),-0.726 (inactive),2.71 (inactive),-0.254 (inactive),-0.432,-0.249,-2.2,-2.18,-1.46
Cn1c(=O)n2n(c1=O)[C@H]1[C@H](O)[C@@H]3O[C@@H]3C(=NOC[C@@H](O)COCc3ccco3)[C@H]1CC2,-0.272,0.722,0.0225,0.617,0.357,0.468,0.596,0.777,-0.0253,-0.508 (inactive),0.0562,-0.0843 (inactive),0.0712 (inactive),0.248 (inactive),0.496 (inactive),0.548,0.0345,0.547,0.266,0.582
CC(C)NC(=O)[C@@]1(c2ccc([N+](=O)[O-])cc2)CC(=O)N(CC23CC4CC(CC(C4)C2)C3)[C@@H]1c1ccc(CO)cc1I,0.0833,1.14,0.457,-0.206,1.06,0.444,1.01,-0.167,0.403,0.355 (inactive),0.492,-5.69 (inactive),0.017 (inactive),0.531 (inactive),0.0456 (inactive),0.131,0.0435,0.484,0.369,0.746
COCCCNC(=O)[C@]1(CCC(=O)OC(C)(C)C)N=C(c2ccc(OCCCO)cc2)O[C@@H]1c1ccccc1N=[N+]=[N-],1.96,1.23,0.688,1.03,1.28,0.894,0.6,0.735,0.778,-12 (active),0.951,-1.41 (inactive),-1.67 (inactive),-0.482 (inactive),-0.478 (inactive),1.45,0.283,1.54,1.1,-0.2
COc1ccc(O[C@H]2C=C[C@@H](c3ccccc3)O[C@@H]2CON=C[C@@H](C)[C@H](OCc2ccccc2)C(C)C)cc1,0.901,-1.26,-0.302,-1.41,-0.675,-0.76,1.96,-0.214,0.12,0.0017 (inactive),-0.426,-0.149 (inactive),0.531 (inactive),-0.971 (inactive),0.367 (inactive),-0.567,-0.21,-1.53,-0.91,-0.071
COC(=O)CC1OC1[C@H](C)[C@@H](OC)C(C)C (stereo not given in full),-0.0177,0.212,-0.405,0.745,0.623,0.443,3.01,0.786,0.733,-1.73 (inactive),-0.0087,-0.229 (inactive),-0.183 (inactive),1.47 (inactive),-0.213 (inactive),-0.329,-0.0963,0.436,0.0299,0.813
COC(=O)[C@]1(CO)N=C(c2ccc(OCCCO)cc2)O[C@@H]1c1ccccc1N=[N+]=[N-],1.3,0.541,-0.277,0.633,1.43,1.6,0.299,0.83,-0.119,-1.64 (inactive),0.421,0.159 (inactive),0.393 (inactive),-0.609 (inactive),-0.736 (inactive),-0.435,0.0646,1.85,1.9,2.05
